Sampled rows, rich in hits. Any-hit rate of the full collection: about 6.9%.
Giardia kill – kills Giardia lamblia; hit rate 0.15% among 340,000; Giardia lamblia trophozoite viability; AID 540267; activity change, % at 7.66 µM, hits read low; in the data active = activity change below about -80%; inconclusive = between about -30% and that limit;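 note: parasites exposed to compound for two days anaerobically before the ATP read; % is set by controls: 0 for no effect and ±100 for the full control effect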
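Each well holds 100 Giardia trophozoites and compound. After two days (48 hrs) at 37 deg C in anaerobic conditions, ATP is quantified by luminescence.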
MCF10A rerep – induces DNA re-replication in MCF 10a normal breast cells. Potency, µM (titrated, usually from 46.1 µM), without a hit: at the highest dose activity, positive = re-replication, hits mostly activators. MCF 10A DNA re-replication, Hoechst nuclear intensity, 48 h. hit rate 2.9% among 350,000. AID 624296; note: potency is the fitted concentration of half-maximal effect; % of control where 0% means no effect; nearly all actives have a fitted effect of over 50% in size
SW480 rereplic – induces DNA re-replication in SW480 colon adenocarcinoma cells; SW480 DNA re-replication, Hoechst DNA content imaging, 48 h; Potency, µM (series often up to 46.1 µM), without a hit: at the highest dose re-replication activation, hits mostly activators; hit rate 1.8% among 340,000; AID 624297; note: potency is the fitted concentration of half-maximal effect; % of control where 0% means no effect; nearly all actives have a fitted effect of over 55% in size
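DNA re-replication was detected as more nuclei of elevated Hoechst intensity after 48 hr exposure to compound (23 nL pinned per well of 250 cells).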
S-ASM inh – inhibitors of human secretory acid sphingomyelinase | P17405 | placental ASM, HMU-PC fluorogenic substrate, 60 min | Potency, µM (titrated, usually from 57.5 µM), for the others: at the highest dose activity change, negative = inhibition, usual class: inhibitors | hit rate 0.006% among 340,000; note: potency is the fitted concentration of half-maximal effect
Target sequence (P17405 47-631 limits assumed): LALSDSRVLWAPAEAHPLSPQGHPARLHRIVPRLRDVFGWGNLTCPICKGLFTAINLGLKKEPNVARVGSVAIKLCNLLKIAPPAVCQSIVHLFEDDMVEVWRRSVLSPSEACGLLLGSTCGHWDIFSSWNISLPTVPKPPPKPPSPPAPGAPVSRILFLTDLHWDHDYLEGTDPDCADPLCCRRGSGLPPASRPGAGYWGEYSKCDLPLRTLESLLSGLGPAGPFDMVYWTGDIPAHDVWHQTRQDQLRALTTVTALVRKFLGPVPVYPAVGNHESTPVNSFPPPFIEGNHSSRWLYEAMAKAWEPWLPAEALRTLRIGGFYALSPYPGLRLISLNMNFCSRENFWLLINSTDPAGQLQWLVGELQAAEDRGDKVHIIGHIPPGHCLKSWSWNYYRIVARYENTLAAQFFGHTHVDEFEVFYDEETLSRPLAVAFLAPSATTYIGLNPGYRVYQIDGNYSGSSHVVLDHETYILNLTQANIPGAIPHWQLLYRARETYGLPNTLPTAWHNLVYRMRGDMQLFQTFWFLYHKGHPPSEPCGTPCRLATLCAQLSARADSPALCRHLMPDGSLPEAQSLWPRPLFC
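Human placenta-derived ASM enzyme was preincubated with compound for 10 minutes at room temperature, then given fluorogenic substrate HMU-PC0 (9 uM final) for 60 minutes at 37 °C; a pH 10 stop preceded fluorescence reading at Ex 386/Em 447 nm.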
KB-3-1 tox – KB-3-1 parental cell cytotoxicity; KB-3-1 viability, CellTiter-Glo ATP luminescence, 72 h; Potency, µM (highest dose often 46.1 µM), hits mostly cytotoxic; hit rate 1.4% among 400,000; note: potency is the fitted concentration of half-maximal effect; % is set by controls: 0 for no effect and ±100 for the full control effect; nearly all actives have a fitted effect of over 60% in size
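KB-3-1 parental drug-naive adenocarcinoma cells in DMEM/10% FBS, incubated 72 h at 37 C with pin-transferred compounds across a concentration series. Viability by CellTiter-Glo luminescence; concentration-response curves fitted after normalization.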
KB-V1 cytotox – kills drug-selected multidrug resistant KB-V1 cells; KB-V1 MDR cells viability, CellTiter-Glo, 72 h; Potency, µM (titrated, usually from 46.1 µM), hits mostly cytotoxic; hit rate 3.4% among 400,000; AID 1347076; note: potency is the fitted concentration of half-maximal effect; % is set by controls: 0 for no effect and ±100 for the full control effect; nearly all actives have a fitted effect of over 60% in size
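qHTS viability screen in drug-selected KB-V1 MDR cells: 72 h compound treatment at 37 degrees C, ATP luminescence end point.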
Numbers without * were called inactive; ! = not confirmed by another sample. Unless noted, calls come from the whole dose curve; as a rule, active = well fitted curve in the direction sought with a large enough effect; inconclusive = small, poorly fitted or top-dose-only effect, or another doubt; inactive = no such curve, though single readings can be large; an effect the other way counts as inactive or inconclusive.

`Cc1nn(Cc2cccc(F)c2)c(C)c1NC(=O)c1ccc(COc2ccccc2Cl)cc1` gave Giardia kill 4, MCF10A rerep inconclusive, SW480 rereplic 27%, S-ASM inh -9%, KB-3-1 tox inactive and KB-V1 cytotox 2.6µM*.
COc1ccc(S(=O)(=O)N2CCN(C(=O)NC3CCCCC3)CC2)cc1OC was read as Giardia kill 2, MCF10A rerep 4%, SW480 rereplic 1%, S-ASM inh 5%, KB-3-1 tox inactive and KB-V1 cytotox 16µM*.
`CC(=O)Nc1cccc(-c2ccnc3c2CC(C)(C(=O)NCc2cccs2)O3)c1` (centres undefined) gave KB-3-1 tox 3.3µM* and KB-V1 cytotox inactive.
For CCCc1ccc(C2C3=C(CC(C)(C)CC3=O)NC3=C2C(=O)c2ccccc23)cc1 (centres undefined) the results were Giardia kill -12, MCF10A rerep 5%, SW480 rereplic -3%, S-ASM inh -28%, KB-3-1 tox inconclusive and KB-V1 cytotox 21µM*.
`CSc1ccccc1NC(=O)Nc1cccc(Cl)c1Cl` gave Giardia kill 3, MCF10A rerep 23µM*, SW480 rereplic 6%, S-ASM inh 0%, KB-3-1 tox inactive and KB-V1 cytotox inconclusive.
For Cc1cccc(/C=C/c2onc(C)c2S(=O)(=O)N2CCC(C(=O)N3CCCCCC3)CC2)c1 the results were Giardia kill 0, MCF10A rerep 4%, SW480 rereplic inconclusive, S-ASM inh -3%, KB-3-1 tox inactive and KB-V1 cytotox inactive.
`O=[N+]([O-])c1cc(S(=O)(=O)Oc2ccccc2)ccc1Cl` gave Giardia kill 15, MCF10A rerep inconclusive, SW480 rereplic 3.3µM*, S-ASM inh -8%, KB-3-1 tox inconclusive and KB-V1 cytotox inconclusive.
For CC(C)(C)OC(=O)COc1cc(OCC(=O)OC(C)(C)C)c2c(=O)cc(-c3ccccc3)oc2c1 the results were Giardia kill -6, MCF10A rerep 7%, SW480 rereplic -3%, S-ASM inh -24%, KB-3-1 tox inactive and KB-V1 cytotox 21µM*.
`c1ccc(COc2cccc(CN3CCN(c4ccccn4)CC3)c2)cc1` gave Giardia kill 11, MCF10A rerep inconclusive, SW480 rereplic inconclusive, S-ASM inh 3%, KB-3-1 tox inactive and KB-V1 cytotox 18µM*.
CC(NC(=O)/C(C#N)=C/c1cn(-c2ccccc2)nc1-c1ccc(F)cc1)c1ccccc1 (centres undefined) was read as Giardia kill -9, MCF10A rerep -6%, SW480 rereplic -8%, S-ASM inh 24%, KB-3-1 tox inactive and KB-V1 cytotox inactive.
`COc1ccc(C(CNC(=O)c2cccc(S(=O)(=O)NCc3ccccc3)c2)N(C)C)cc1` (centres undefined) gave Giardia kill -4, MCF10A rerep -9%, SW480 rereplic -9%, S-ASM inh -1%, KB-3-1 tox inactive and KB-V1 cytotox inactive.
COc1cc2c(cc1OC)-c1nc3ccccc3c(=O)n1C(C)(C)C2 was read as Giardia kill -11, MCF10A rerep -6%, SW480 rereplic -2%, S-ASM inh 2%, KB-3-1 tox inactive and KB-V1 cytotox 9.2µM*.
Screening CCn1nc(NC(=O)c2ccncc2)c2cc3ccc(C)cc3nc21 returned Giardia kill -7, MCF10A rerep inconclusive, SW480 rereplic 7%, S-ASM inh 16%, KB-3-1 tox inactive and KB-V1 cytotox 9.2µM*.
Screening O=S(=O)(Nc1ccccc1N1CCCC1)c1ccccc1C(F)(F)F returned KB-3-1 tox inactive and KB-V1 cytotox inactive.
Screening CCOc1ccccc1-c1cc(-c2n[nH]c(=S)n2CC)c2ccccc2n1 returned Giardia kill 38, MCF10A rerep 31%, SW480 rereplic 21%, S-ASM inh 9%, KB-3-1 tox inactive and KB-V1 cytotox inactive.
For COC(=O)C1=CN(C2CC2)C=C(C(=O)OC)C1c1ccc(C(F)(F)F)cc1 the results were Giardia kill -3, MCF10A rerep inconclusive, SW480 rereplic inconclusive, S-ASM inh inactive, KB-3-1 tox inactive and KB-V1 cytotox inactive.
Screening Cc1cc(NCCN2CCOCC2)n2nc(C)c(-c3ccccc3)c2n1 returned Giardia kill 7, MCF10A rerep -1%, SW480 rereplic -8%, S-ASM inh 3%, KB-3-1 tox inactive and KB-V1 cytotox inactive.
Screening CCc1nnc(NC(=O)c2oc3cc(C)c(C)cc3c2C)s1 returned Giardia kill -6, MCF10A rerep 5%, SW480 rereplic 0.52µM*, S-ASM inh 6%, KB-3-1 tox inconclusive and KB-V1 cytotox inactive.
For C[C@@H](CCc1ccccc1)NC[C@H](O)c1ccc(O)c(C(N)=O)c1 the results were MCF10A rerep -5% and SW480 rereplic -2%.
COc1ccc(CCNc2nc(C)nc3c2oc2ccccc23)cc1OC was read as Giardia kill -18, MCF10A rerep inconclusive, SW480 rereplic 7%, S-ASM inh 1%, KB-3-1 tox inconclusive and KB-V1 cytotox 16µM*.
COc1ccc(-c2cc(-c3ccccc3)nc(SCC(=O)Nc3ncc(C)s3)c2C#N)cc1 was read as Giardia kill 21, MCF10A rerep 23%, SW480 rereplic 9%, S-ASM inh -3%, KB-3-1 tox inactive and KB-V1 cytotox 9.2µM*.
Cc1nc2cc(-c3ccccc3)nn2c(C)c1CCC(=O)N1CCN(c2ccc(F)cc2)CC1 was read as KB-3-1 tox inactive and KB-V1 cytotox inactive.
CN(CC(=O)O)S(=O)(=O)c1ccc2c(c1)n(C)c(=O)c(=O)n2C was read as Giardia kill -2, MCF10A rerep -4%, SW480 rereplic 7%, S-ASM inh 6%, KB-3-1 tox inactive and KB-V1 cytotox inactive.
Screening O=C(CP(=O)(c1ccccc1)c1ccccc1)N/N=C/c1cc(Br)cc(Br)c1O returned Giardia kill 10, MCF10A rerep 5.8µM*, SW480 rereplic inconclusive, S-ASM inh 370%, KB-3-1 tox inactive and KB-V1 cytotox inconclusive.
`Cc1c(C(=O)Nc2ccc(C(C)C)cc2)sc2nc[nH]c(=O)c12` gave KB-3-1 tox inactive and KB-V1 cytotox inactive.
Screening CCOc1ccc(C(C)C)cc1S(=O)(=O)Nc1cccc(-c2ccc(N3CCOCC3)nn2)c1 returned KB-3-1 tox inactive and KB-V1 cytotox inconclusive.
